PMC11062922 (Nature Chemical Biology, 2023)
Where two headings read alike, the source gives them in different places.

Tests used:
Set-up in all cases: species or system human, MV4-11 + K-562 + COLO205 + SK-N-BE2 + OVCAR-8
EPHA2 = conditions: read-out: apparent Kd, n = 1
EPHA5 = conditions: read-out: apparent Kd, n = 1
EPHB2 = conditions: read-out: apparent Kd, n = 1
EPHB4 = conditions: read-out: apparent Kd, n = 1
MAPKAPK2 = conditions: read-out: apparent Kd, n = 1
TGFBR2 = conditions: read-out: apparent Kd, n = 1
MAP4K5 = conditions: read-out: apparent Kd, n = 1
NLK = conditions: read-out: apparent Kd, n = 1
PDGFRB = conditions: read-out: apparent Kd, n = 1
DJA1 = system: T1, DJA1; conditions: read-out: apparent Kd; compound concentrations: 100 nM and 1000 nM (sheet 'Samples'), CATDS: 0.205535073981469; n = 1
T1 construct: gene DNAJA1

BUB1 = conditions: read-out: apparent Kd, n = 1
MAP2K1 = conditions: read-out: apparent Kd, compound concentrations: 100 nM and 1000 nM (sheet 'Samples'), n = 1
MAP2K2 = conditions: read-out: apparent Kd; compound concentrations: 100 nM and 1000 nM (sheet 'Samples'), CATDS: 6.4354786580358606E-2; n = 1
CSNK1D = conditions: read-out: apparent Kd; compound concentrations:100 nM and 1000 nM (sheet 'Samples'); n = 1
NQO1 = conditions: read-out: apparent Kd; compound concentrations:100 nM and 1000 nM (sheet 'Samples'); n = 1
TAOK1 = conditions: read-out: apparent Kd, n = 1
PIK3CD = conditions: read-out: apparent Kd; compound concentrations: 100 nM and 1000 nM (sheet 'Samples'), CATDS: 0.10575353255485199; n = 1
ERCC2 = conditions: read-out: apparent Kd, n = 1
[1] = compound concentrations:100 nM and 1000 nM (sheet 'Samples')

SMILES: Cc1ccc(O)cc1Nc1ccnc2cc(-c3ccccn3)ccc12.Cl [GW440139A]
- potency estimated from few doses (EPHA2; compound concentrations: 100 nM and 1000 nM (sheet 'Samples'), CATDS: 2.9853649287190101E-2): 529 nM
- potency estimated from few doses (EPHA5; compound concentrations: 100 nM and 1000 nM (sheet 'Samples'), CATDS: 4.7155213926178503E-2): 97.2 nM
- potency estimated from few doses (EPHB2; compound concentrations: 100 nM and 1000 nM (sheet 'Samples'), CATDS: 6.0515406545195598E-2): 52 nM
- potency estimated from few doses (EPHB4; compound concentrations: 100 nM and 1000 nM (sheet 'Samples'), CATDS: 9.4734389919906598E-2): 20.9 nM
- potency estimated from few doses (MAPKAPK2; compound concentrations: 100 nM and 1000 nM (sheet 'Samples'), CATDS: 2.53755109568197E-2): 1570 nM
- potency estimated from few doses (TGFBR2; compound concentrations: 100 nM and 1000 nM (sheet 'Samples'), CATDS: 0.155660799519896): 9.12 nM

SMILES: CCN(CC)CCOc1ccc(Nc2ncc3cc(-c4c(Cl)cccc4Cl)c(=O)n(C)c3n2)cc1 [SB-601273]
- potency estimated from few doses (EPHA2; [1]): 30.3 nM
- potency estimated from few doses (EPHA5; [1]): 135 nM
- potency estimated from few doses (EPHB2; [1]): 108 nM
- potency estimated from few doses (EPHB4; [1]): 30.2 nM
- potency estimated from few doses (MAP4K5; [1]): 2360 nM
- potency estimated from few doses (MAPKAPK2; [1]): 320 nM
- potency estimated from few doses (NLK; [1]): 1310 nM
- potency estimated from few doses (PDGFRB; [1]): 576 nM
- potency estimated from few doses (TGFBR2; [1]): 1260 nM

SMILES: COc1cc(Nc2nccc(N3CCC(NC(=O)c4cccc(C#N)c4)C3)n2)cc(OC)c1OC (centres unmarked) [GSK1379751A]
- potency estimated from few doses (DJA1): 817 nM

SMILES: Cc1nn(C)c2cc(N(C)c3ccnc(Nc4cccc(S(N)(=O)=O)c4)n3)ccc12.Cl [GW770220A]
- potency estimated from few doses (NLK; compound concentrations: 100 nM and 1000 nM (sheet 'Samples'), CATDS: 0.27942165636777999): 1030 nM

SMILES: CC(=O)N1CCN(c2ccc(Nc3nccc(-c4sc(C(C)C)nc4-c4cccc(NS(=O)(=O)c5ccccc5)c4)n3)cn2)CC1 [GSK1645872A]
- potency estimated from few doses (BUB1; compound concentrations: 100 nM and 1000 nM (sheet 'Samples'), CATDS: 3.26865073204873E-2): 604 nM

SMILES: CC(C)c1nc(-c2cccc(NS(=O)(=O)c3c(F)cccc3F)c2)c(-c2ccnc(Nc3ccc(N4CCOCC4)nc3)n2)s1.Cl [GSK1723980B]
- potency estimated from few doses (BUB1; compound concentrations: 100 nM and 1000 nM (sheet 'Samples'), CATDS: 3.0141053938719398E-2): 191 nM

SMILES: N#Cc1cnc2cc(-c3cnc(CNCCN4CCOCC4)s3)ccc2c1Nc1ccc(Oc2ccccc2)cc1 [GW664114X]
- potency estimated from few doses (MAP2K1; CATDS: 5.9486551355906997E-2): 606 nM
- potency estimated from few doses (MAP2K2): 499 nM
- potency estimated from few doses (MAP4K5; compound concentrations: 100 nM and 1000 nM (sheet 'Samples'), CATDS: 0.103025865385486): 199 nM

SMILES: Fc1ccc(-c2c(-c3ccncc3)[nH]c3nccnc23)cc1 [RO1155697-000]
- potency estimated from few doses (BUB1; [1]): 1970 nM
- potency estimated from few doses (CSNK1D): 8.23 nM
- potency estimated from few doses (NQO1): 1590 nM
- potency estimated from few doses (TAOK1; [1]): 1150 nM

SMILES: COc1ccc(-c2nc3n(c2-c2ccncc2)CCC3)cc1.COc1ccc(-c2nc3n(c2-c2ccncc2)CCC3)cc1.O=S(=O)(O)O.O=S(=O)(O)O [SKF-104493-B2]
- potency estimated from few doses (MAP2K1; CATDS: 9.8642022165156204E-2): 2400 nM
- potency estimated from few doses (MAPKAPK2; compound concentrations: 100 nM and 1000 nM (sheet 'Samples'), CATDS: 0.15746092707453499): 867 nM

SMILES: CN1CCN(Cc2ccc(NC(=O)Nc3ccc(N(C)c4ccnc(Nc5ccc(CS(C)(=O)=O)cc5)n4)cc3)cc2)CC1.Cl [GW827654A]
- potency estimated from few doses (PDGFRB; compound concentrations: 100 nM and 1000 nM (sheet 'Samples'), CATDS: 3.4418079191200303E-2): 1860 nM

SMILES: O=S(=O)(CCOCc1ccc(-c2ccc3ncnc(Nc4ccc(OCc5cccc(F)c5)c(Cl)c4)c3c2)o1)c1ccccc1 [GW615311X]
- potency estimated from few doses (PIK3CD): 176 nM

SMILES: COc1cc2ncn(-c3cc(OCc4cccs4)c(C(N)=O)s3)c2cc1OC [GSK312948A]
- potency estimated from few doses (MAP4K5; [1]): 116 nM

SMILES: CN1CCc2ccc(Nc3nccc(-c4c(-c5cccc(NC(=O)c6c(F)cccc6F)c5)nc5ccccn45)n3)cc2C1.Cl [GSK1010829B]
- potency estimated from few doses (MAP4K5; compound concentrations: 100 nM and 1000 nM (sheet 'Samples'), CATDS: 3.0196131161379001E-2): 2130 nM
- potency estimated from few doses (TAOK1; compound concentrations: 100 nM and 1000 nM (sheet 'Samples'), CATDS: 4.1687643746907199E-2): 830 nM

SMILES: CNC(=O)c1ccccc1Nc1nc(Nc2cccc(CS(C)(=O)=O)c2)ncc1C.O=CO [GSK1520489A]
- potency estimated from few doses (EPHA2; compound concentrations: 100 nM and 1000 nM (sheet 'Samples'), CATDS: 2.7940284559804102E-2): 66.2 nM
- potency estimated from few doses (PDGFRB; compound concentrations: 100 nM and 1000 nM (sheet 'Samples'), CATDS: 9.8482456119854799E-3): 1420 nM

SMILES: Cc1ccc(O)cc1Nc1ccnc2ccc(C(C)(C)C)cc12 [GW856805X]
- potency estimated from few doses (EPHA2; compound concentrations: 100 nM and 1000 nM (sheet 'Samples'), CATDS: 8.0596912814025104E-2): 18.5 nM
- potency estimated from few doses (EPHA5; compound concentrations: 100 nM and 1000 nM (sheet 'Samples'), CATDS: 8.5514092870098604E-2): 16.4 nM
- potency estimated from few doses (EPHB2; compound concentrations: 100 nM and 1000 nM (sheet 'Samples'), CATDS: 6.5287043089823998E-2): 29.3 nM
- potency estimated from few doses (EPHB4; compound concentrations: 100 nM and 1000 nM (sheet 'Samples'), CATDS: 0.113366992887299): 9.72 nM
- potency estimated from few doses (TGFBR2; compound concentrations: 100 nM and 1000 nM (sheet 'Samples'), CATDS: 3.9995494154685202E-2): 130 nM

SMILES: CC(C)c1nc(-c2ccc(F)c(NS(=O)(=O)c3c(F)cccc3F)c2)c(-c2ccnc(Nc3ccc(N4CCOCC4)nc3)n2)s1 [GSK1804250A]
- potency estimated from few doses (BUB1; [1]): 553 nM

SMILES: N#Cc1cccc(Nc2nccc(-c3cnn4ncccc34)n2)c1 [GW778894X]
- potency estimated from few doses (CSNK1D): 199 nM
- potency estimated from few doses (ERCC2; [1]): 780 nM
- potency estimated from few doses (NLK; [1]): 1560 nM
- potency estimated from few doses (TGFBR2; [1]): 35.7 nM

SMILES: CN(C)Cc1ccc(-c2ccc3c(Nc4ccc(Oc5ccccn5)cc4)ccnc3c2)o1 [GW567148X]
- potency estimated from few doses (EPHA5; compound concentrations: 100 nM and 1000 nM (sheet 'Samples'), CATDS: 2.06539246385424E-2): 902 nM
- potency estimated from few doses (EPHB2; compound concentrations: 100 nM and 1000 nM (sheet 'Samples'), CATDS: 2.3863521838316901E-2): 615 nM
- potency estimated from few doses (EPHB4; compound concentrations: 100 nM and 1000 nM (sheet 'Samples'), CATDS: 2.5851405238779799E-2): 509 nM
- potency estimated from few doses (ERCC2; compound concentrations: 100 nM and 1000 nM (sheet 'Samples'), CATDS: 2.5327932043398099E-2): 534 nM

SMILES: Cn1cc(-c2cnc(N)c3c(-c4ccc5c(c4)CCN5C(=O)Cc4ccccc4)csc23)cn1 [GSK2593074A]
- potency estimated from few doses (MAP4K5; [1]): 302 nM
